Reference: publication PMC4336329 (PLoS ONE, 2015)
About 14,000 (4.5%) of roughly 310,000 compounds showed an effect of 50% or more. The effect is printed as a negative number. The sample holds strong results, similar compounds and a random draw of the others, so the mix is not that of the screen.

biological target: human ether-à-go-go-related gene (hERG) potassium channel (human, UniProt Q12809); experiment: primary screen, population patch clamp on CHO cells stably expressing hERG; higher = less effect of the substance
Sequence (Q12809 whole entry, looked up): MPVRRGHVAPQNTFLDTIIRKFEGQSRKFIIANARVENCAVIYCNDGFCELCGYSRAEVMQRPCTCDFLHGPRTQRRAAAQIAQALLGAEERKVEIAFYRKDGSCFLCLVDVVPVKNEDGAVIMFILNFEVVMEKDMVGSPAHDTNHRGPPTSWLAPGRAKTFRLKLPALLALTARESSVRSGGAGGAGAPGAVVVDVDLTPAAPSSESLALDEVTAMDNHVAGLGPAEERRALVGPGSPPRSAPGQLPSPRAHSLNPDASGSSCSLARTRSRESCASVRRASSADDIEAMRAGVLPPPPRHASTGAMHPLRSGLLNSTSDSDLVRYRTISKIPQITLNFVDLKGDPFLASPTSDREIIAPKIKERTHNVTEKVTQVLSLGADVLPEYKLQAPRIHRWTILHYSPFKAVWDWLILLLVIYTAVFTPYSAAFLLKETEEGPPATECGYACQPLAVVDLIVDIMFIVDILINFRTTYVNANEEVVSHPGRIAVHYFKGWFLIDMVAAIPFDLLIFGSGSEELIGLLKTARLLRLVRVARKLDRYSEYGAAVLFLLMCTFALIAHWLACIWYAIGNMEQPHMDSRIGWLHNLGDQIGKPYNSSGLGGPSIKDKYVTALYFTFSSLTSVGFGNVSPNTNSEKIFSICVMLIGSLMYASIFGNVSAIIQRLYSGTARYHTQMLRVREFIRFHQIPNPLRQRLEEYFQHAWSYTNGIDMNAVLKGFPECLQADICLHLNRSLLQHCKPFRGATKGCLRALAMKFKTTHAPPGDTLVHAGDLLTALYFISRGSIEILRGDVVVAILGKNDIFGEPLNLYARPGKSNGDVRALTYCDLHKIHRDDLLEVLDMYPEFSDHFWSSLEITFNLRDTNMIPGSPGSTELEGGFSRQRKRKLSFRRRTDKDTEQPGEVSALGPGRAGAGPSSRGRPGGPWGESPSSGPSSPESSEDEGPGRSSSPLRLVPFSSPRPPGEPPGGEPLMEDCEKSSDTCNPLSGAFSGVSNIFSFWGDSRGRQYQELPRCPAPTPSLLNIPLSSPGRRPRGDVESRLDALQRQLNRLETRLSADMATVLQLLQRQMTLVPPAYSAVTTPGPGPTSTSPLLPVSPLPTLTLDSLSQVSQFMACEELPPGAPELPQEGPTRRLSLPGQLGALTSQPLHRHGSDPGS
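Note: peak tail current of the secondary pulse compared with the same well before compound.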

| Structure (SMILES) | hERG current change (%, negative = inhibition) at 10uM [%] |
| --- | --- |
| CCNC(=S)N1CCN(c2ccc([N+](=O)[O-])cc2)CC1 | -64.5 |
| Cc1ccccc1C(=O)N1CCC(C(=O)N2CCN(c3ncccn3)CC2)CC1 | 7.94 |
| Cc1cccc(CNC(=O)c2ccc3c(c2)N(C)CCS3)c1 | -59.4 |
| O=C(c1ccc(-n2cnnn2)cc1)N1CCOCC1 | -1.64 |
| COc1ccc(Nc2nc(N)c3ccccc3n2)c(OC)c1.Cl | -14.9 |
| CC(C)NC(=O)C1CCN(C(=O)c2cc3sccc3n2Cc2ccc(F)cc2)CC1 | -3.2 |
| CC(=O)Nc1ccc(NS(=O)(=O)c2ccc3c(c2)oc(=O)n3C)cc1 | 20.2 |
| O=C(NCCN1C(=O)S/C(=C\c2ccc(OC(F)F)cc2)C1=O)[C@@H]1CCCN1C(=O)c1cccs1 | -63.5 |
| O=C(c1cccs1)[C@@H]1[C@@H]2C(=O)N(Cc3ccc4c(c3)OCO4)C(=O)[C@@H]2C2c3ccccc3C=CN21 (some centres unmarked) | -26.7 |
| COc1ccc(OCC(=O)N2CCN(S(=O)(=O)c3ccccc3[N+](=O)[O-])CC2)cc1 | -31.2 |
| Cc1nonc1C1CCCN1Cc1cn[nH]c1-c1ccc(-c2ccccc2)cc1 (centres unmarked) | -24.6 |
| Cc1cc(C(N)=O)c2cc(Br)ccc2n1 | 1.34 |
| COc1ccc(C(=O)Nc2ccnn2C2CCN(Cc3ccc4nonc4c3)CC2)cc1 | -43.1 |
| O=C(COC(=O)c1cc([N+](=O)[O-])ccc1Cl)NC1CCCC1 | -26.8 |
| CCC(C)C(=O)Nc1nnc(SCC(=O)Nc2ccccc2F)s1 (centres unmarked) | 10.1 |
| CC(C)CCN1CCN(Cc2cc3ccccc3[nH]2)CC1CCO (centres unmarked) | -22.4 |
| CC(C)Cc1ccc(C(C)C(=O)OCC(=O)c2c[nH]c3ccccc23)cc1 (centres unmarked) | 3.98 |
| O=C(NCC1CCN(C(=O)c2cccc([N+](=O)[O-])c2)CC1)c1cccc([N+](=O)[O-])c1 | -53.5 |
| CCN(C(=O)COC(=O)CSc1ccc(F)cc1)c1c(N)n(Cc2ccccc2)c(=O)[nH]c1=O | 10.9 |
| N#CC(c1ccccn1)c1ncc(C(F)(F)F)cc1Cl (centres unmarked) | 23.5 |

| Structure (SMILES) | hERG current change (%, negative = inhibition) at 10uM [%] |
| --- | --- |
| Cc1ccc2c(c1)C1CN(C)CCC1N2C(=O)Nc1cccc(C(F)(F)F)c1 (centres unmarked) | -52.4 |
| CCN(CC)P(=O)(Nc1ccc([N+](=O)[O-])cc1)c1c(C)nn(CCC#N)c1NC(=O)c1ccc(Cl)cc1Cl (centres unmarked) | 3.17 |
| C(=N\N1CCOCC1)/c1ccsc1.O=P(O)(O)O | 18.8 |
| CC(C)/C=C/CN1CCC(Oc2ccc(C(=O)N3CCCC3)cc2)CC1 | -35.3 |
| CCc1ccc(CNC(=O)c2ccc(OC3CCN(C(C)=O)CC3)c(OC)c2)nc1 | 8.11 |
| COC(=O)Cn1c(=O)c(=O)n(CC(=O)OC)c2ccccc21 | 22.7 |
| Cc1nc(Nc2ccc3c(c2)OCCO3)c2oc3ccccc3c2n1 | -5.62 |
| CN(C)CCN(C(=O)c1ccc2ccccc2c1)c1nc2ccc(Br)cc2s1.Cl | 13.2 |
| O=C(c1cc(COc2ccc(F)cc2Cl)on1)N1CCN(C2CCCC2)CC1 | -61.4 |
| COc1ccc(N(C(=O)Cn2nnc(-c3ccc(F)cc3)n2)C(C)C(=O)NC2CCCC2)cc1 (centres unmarked) | -22 |
| Cc1cc(NC(=O)CSCC(=O)N2CCN(c3cccc(C(F)(F)F)c3)CC2)no1 | -11.3 |
| CCn1c(SCC(=O)N2CCCCCC2)nc2ccccc2c1=O | -10.4 |
| CCc1nnc(NC(=O)CN2CCN(Cc3ccc(C)cc3)CC2)s1 | -57.6 |
| Nc1nc(N2CCCCC2)nc(N2CCCCC2)n1 | -78.2 |
| CCN1CCN(C(c2ccccn2)c2c(NC(=O)c3ccccc3)sc(C)c2C)CC1 (centres unmarked) | -59.8 |
| CC(C)[C@H](NC(=O)c1ccccc1F)C(=O)Nc1ccc2c(c1)OCO2 | 5.82 |
| CC(C)n1c(N2CCN(S(=O)(=O)c3cccc([N+](=O)[O-])c3)CC2)nc2ccccc21 | -71 |
| FC(F)(F)c1cccc(Cc2noc(CN3CCC(N4CCCCC4)CC3)n2)c1 | -74.7 |
| CCCCN(C)Cc1c(C)[nH]c2ccc(OCC)cc2c1=O | -39.9 |
| CC(CNC(=O)C(C)C)NC(=O)C(C)C (centres unmarked) | 7.92 |

| Structure (SMILES) | hERG current change (%, negative = inhibition) at 10uM [%] |
| --- | --- |
| O=C(Cc1ccc(Cl)cc1)Nc1ccc(SC(F)F)cc1 | -1.83 |
| CSc1cccc(CN2CCN(CCC(C)C)C(CCO)C2)c1 (centres unmarked) | -33.2 |
| CN(CC(=O)Nc1ccccc1Br)C(=O)c1cc(S(=O)(=O)N(C)C)ccc1N1CCCC1 | -8.64 |
| O=S(=O)(c1ccccc1)N1CCN(Cc2cccc(Cl)c2)CC1 | -18.1 |
| CCOC(=O)N1CCN(C(=O)COc2ccc3oc4c(c3c2)CCCC4)CC1 | -50.6 |
| CC(=O)Oc1ccccc1N1C(=O)c2ccc(C(=O)O)cc2C1=O | 11.3 |
| COc1ccc2c(c1)[nH]c1c(=O)n(CC3CCCO3)cnc12 (centres unmarked) | 11.1 |
| Cc1oc2cc(O)cc(O)c2c(=O)c1-c1ccc2c(c1)OCCCO2 | 3.88 |
| O=C(OCc1ccccc1F)c1ccc2c(c1)-c1ccccc1C2=O | 16.4 |
| COc1ccc(CNC(=O)CN2CCN(c3cccc(C)c3C)CC2)cc1 | -8.46 |
| Cl.c1ccc2c(c1)oc1c(NCCN3CCOCC3)ncnc12 | -5.4 |
| CN(CC(=O)Nc1cccc(C#N)c1)Cc1ccc(Cl)cc1 | -34.1 |
| CSc1cc(C)nc(N(C)C(C)=O)n1 | 27.1 |
| N#Cc1cccc(NC(=O)CN2C(=O)NC(Cc3ccccc3)C2=O)c1 (centres unmarked) | 2.91 |
| O=C(COc1cccc(C(F)(F)F)c1)Nc1cccnc1 | 4.03 |
| CCC(=O)NC(c1cccs1)c1cc(Cl)c2cccnc2c1O (centres unmarked) | -2.87 |
| COc1ccc(S(=O)(=O)N2CCN(Cc3cccc([N+](=O)[O-])c3)CC2)cc1 | -87.4 |
| C=CCN(CC=C)Cc1c(O)ccc2c1oc(=O)c1ccccc12 | -71.6 |
| COc1ccc(NC(=O)C(=O)NCCN2CCN(C(=O)c3ccc(C(C)(C)C)cc3)CC2)cc1 | -2.54 |
